From the supplement of paper PMC5662767

Tested on: Drosophila S2 cl14 SmoIP sensor cells
Assay: normalized SmoIP GFP fluorescence (untreated unstimulated = 0%, untreated Hh-stimulated = 100%); higher = more Smo activation sensor fluorescence
Conditions: compound concentration: 2 uM, 24 h
[1] = stimulation: Hh conditioned medium (+Hh)
[2] = stimulation: mock conditioned medium (-Hh)
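Note: flow cytometry read-out as median GFP intensity of gated cells, compounds added 30 min before Hh-conditioned or mock medium, mock-treated cells serving as unstimulated baseline.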

Compound	normalized SmoIP GFP fluorescence [1] [%]	normalized SmoIP GFP fluorescence [2] [%]
Nc1nc(=O)n([C@@H]2CS[C@H](CO)O2)cc1F [Emtricitabine]	111	-14.7
Nc1nc(N)nc(-c2cc(Cl)ccc2Cl)n1 [Irsogladine-maleate]	140	-3.9
CNC(=O)c1ccc(-c2cnc3ncc(Cc4ccc5ncccc5c4)n3n2)cc1F	107	-1.34
CN(C)CCC(c1ccc(Br)cc1)c1ccccn1 (stereo unspecified) [brompheniramine]	138	-5.17
Nc1ccccc1NC(=O)c1ccc(CNC(=O)OCc2cccnc2)cc1	203	6.74
CO[C@H]1C[C@@H]2CC[C@@H](C)[C@@](O)(O2)C(=O)C(=O)N2CCCC[C@H]2C(=O)O[C@H]([C@H](C)C[C@@H]2CC[C@@H](OP(C)(C)=O)[C@H](OC)C2)CC(=O)[C@H](C)/C=C(\C)[C@@H](O)[C@@H](OC)C(=O)[C@H](C)C[C@H](C)/C=C/C=C/C=C/1C [Deforolimus]	23.8	-8.56
O=C1Nc2ccccc2/C1=C1/Nc2ccccc2C1=O [Indirubin]	127	-11.4
CCC[C@H](NC(=O)/C(C#N)=C/c1cccc(Br)n1)c1ccccc1	114	15.7
